# In PubChem BioAssay:
# Values without a mark were called inactive. Calls of active or inactive are those of the source. No stated cut-off is given here; in the data, active means inhibition above about 28%; inactive means the rest.
# Experiment: StAR promoter reporter inhibitors, counter-screen for LRH-1 inverse agonist project, cell-based, luminescence, high throughput (AID 651611)
# Conditions: StAR promoter luciferase reporter counterscreen, at 3.6 µM, hits give high values
row,Structure (SMILES),inhibition
1,O=[N+]([O-])c1cccc(-c2nc(-c3cccs3)c(-c3cccs3)[nH]2)c1,19.7%
2,Cc1cc(C)c(S(=O)(=O)/N=C2/C=C(Sc3ncn[nH]3)C(=O)c3ccccc32)cc1C,27.3%
3,Nc1ccc2oc(-c3cc(Br)ccc3Cl)nc2c1,-34.3%
4,C1=C(CCNc2ncnc3c2[nH]c2ccccc23)CCCC1,-12%
5,O=C1OC(Nc2cc(Br)cc3cccnc23)c2ccccc21 (stereo unspecified),16.4%
6,COc1cccc(/C=N/NC(=O)c2[nH]c(C)c(C(=O)N/N=C/c3cccc(OC)c3O)c2C)c1O,42.2% (active)
7,C(=N\Nc1nc2ccccc2[nH]1)/c1cccc2cccnc12,49.4% (active)
8,COCCn1c(N)c(C(=O)NCC2CCCO2)c2nc3ccccc3nc21 (stereo unspecified),26.9%
9,COc1cccc2c1C(=O)c1c(O)c3c(c(O)c1C2=O)C[C@](O)(C(C)=O)C[C@H]3O[C@@H]1C[C@@H](N)[C@@H](O)[C@@H](C)O1,67% (active)
10,CN1CCN(c2ccc(NC(=O)c3ccc(-c4ccc(Br)cc4)o3)cc2)CC1,0.51%
11,O=C1C(SCCO)=C(SCCO)C(=O)c2ccccc21,26.2%
12,CCc1ccc(S(=O)(=O)/N=C2\C=C(Nc3ccc(O)cc3)C(=O)c3ccccc32)cc1,90.1% (active)
13,COc1cccc(-c2nc(NC(C)C)c3ccccc3n2)c1O,21.2%
14,Cc1cccc(-n2c3nc(=O)[nH]c(=O)c-3cc3cc([N+](=O)[O-])ccc32)c1,20.4%
15,CCCCn1c(NS(=O)(=O)c2ccccc2)c(S(=O)(=O)c2ccc(C)cc2)c2nc3ccccc3nc21,15.2%
16,O=[N+]([O-])c1ccc(-c2nc(-c3cccs3)c(-c3cccs3)[nH]2)cc1,15.5%
